Measured values: PubChem BioAssay (Tox21)
Results filed as inconclusive are left out. Active and inactive are the calls of the source. The call rests on the fitted dose curve; in most records, active means well fitted curve in the direction sought with a large enough effect in the repeat runs; inconclusive means weak or mixed curves; inactive means no such curve, though single readings can be large; an effect the other way counts as inactive or inconclusive.

How the values were obtained:
[1] = A CellTox Green Cytotoxicity Assay to monitor cytotoxicity in HEK293 cells - 40 hour (AID 1224871); further: nearly all actives have a fitted effect of over 45% in size
How it was run: (§1)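 HEK293 cells, 600/well, were preincubated 5 hours and then exposed to compounds at 37 C for up to 40 hours. A cell-impermeant cyanine dye staining dead-cell DNA was read by fluorescence at 0, 8, 16, 24, 32 and 40 h time points.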

[2] = qHTS RealTime-Glo MT Cell Viability Assay in HEK293 cells - 16 hour (AID 1224872); further: top concentration of the series differs between compounds; nearly all actives have a fitted effect of over 50% in size
How it was run: (§2)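 Nonlytic real-time viability readout: viable cells convert prosubstrate to NanoLuc substrate, giving luminescence proportional to live cell number. HEK293, 600 cells/well, compound added after 5 h, continuous culture at 37 C.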

[3] = qHTS RealTime-Glo MT Cell Viability Assay in HepG2 cells - 8 hour (AID 1224873); further: nearly all actives have a fitted effect of over 55% in size
How it was run: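 HepG2 cells mixed with RealTime-Glo MT reagents (NanoLuc plus cell-permeant prosubstrate) were seeded at 600 cells/well, incubated 5 h at 37 C/5% CO2, then pinned with compounds in DMSO; nonlytic luminescence tracked viability during 40 h treatment.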

[4] = qHTS RealTime-Glo MT Cell Viability Assay in HEK293 cells - 40 hour (AID 1224874); conditions: RealTime-Glo luminescence; max response: hits give low values; further: nearly all actives have a fitted effect of over 50% in size
How it was run: (§3)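 600 cells/well were plated with the nonlytic NanoLuc/prosubstrate reagent, pre-incubated 5 h, then given 23 nL of compound in DMSO. Incubation at 37 C for 40 h, with luminescence from viable-cell-reduced substrate read repeatedly from 0 h.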

[5] = A CellTox Green Cytotoxicity Assay to monitor cytotoxicity in HEK293 cells - 24 hour (AID 1224875); further: series mostly up to about 77 µM; nearly all actives have a fitted effect of over 45% in size
How it was run: as §1

[6] = A CellTox Green Cytotoxicity Assay to monitor cytotoxicity in HepG2 cells - 16 hour (AID 1224876); further: nearly all actives have a fitted effect of over 45% in size
How it was run: (§4)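 HepG2 cells, 600/well, preincubated 5 h with CellTox Green dye, then exposed to Tox21 compounds in DMSO at 37 C for up to 40 h. Dead-cell DNA fluorescence read at the indicated time point.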

[7] = qHTS RealTime-Glo MT Cell Viability Assay in HepG2 cells - 32 hour (AID 1224877); further: nearly all actives have a fitted effect of over 55% in size
How it was run: (§5)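 Luminescence read-out: viable HepG2 cells reduce a prosubstrate to a NanoLuc substrate, giving a signal proportional to live cell number. Reads taken at 0, 8, 16, 24, 32 and 40 h of compound exposure at 37 C.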

[8] = A CellTox Green Cytotoxicity Assay to monitor cytotoxicity in HepG2 cells - 24 hour (AID 1224878); further: nearly all actives have a fitted effect of over 45% in size
How it was run: as §4

[9] = A CellTox Green Cytotoxicity Assay to monitor cytotoxicity in HepG2 cells - 40 hour (AID 1224879); further: nearly all actives have a fitted effect of over 40% in size
How it was run: as §4

[10] = qHTS RealTime-Glo MT Cell Viability Assay in HEK293 cells - 0 hour (AID 1224880)
How it was run: as §3

[11] = A CellTox Green Cytotoxicity Assay to monitor cytotoxicity in HEK293 cells - 32 hour (AID 1224881); further: nearly all actives have a fitted effect of over 40% in size
How it was run: as §1

[12] = A CellTox Green Cytotoxicity Assay to monitor cytotoxicity in HepG2 cells - 0 hour (AID 1224882); further: nearly all actives have a fitted effect of over 35% in size
How it was run: as §4

[13] = A CellTox Green Cytotoxicity Assay to monitor cytotoxicity in HepG2 cells - 32 hour (AID 1224883); further: nearly all actives have a fitted effect of over 50% in size
How it was run: as §4

[14] = A CellTox Green Cytotoxicity Assay to monitor cytotoxicity in HEK293 cells - 8 hour (AID 1224884); further: nearly all actives have a fitted effect of over 35% in size
How it was run: as §1

[15] = qHTS RealTime-Glo MT Cell Viability Assay in HepG2 cells - 16 hour (AID 1224885); further: nearly all actives have a fitted effect of over 50% in size
How it was run: as §5

[16] = qHTS RealTime-Glo MT Cell Viability Assay in HEK293 cells - 24 hour (AID 1224886)
How it was run: as §2

[17] = qHTS RealTime-Glo MT Cell Viability Assay in HEK293 cells - 8 hour (AID 1224887)
How it was run: as §3

[18] = A CellTox Green Cytotoxicity Assay to monitor cytotoxicity in HEK293 cells - 16 hour (AID 1224888); further: nearly all actives have a fitted effect of over 35% in size
How it was run: as §1

[19] = qHTS RealTime-Glo MT Cell Viability Assay in HepG2 cells - 0 hour (AID 1224889); further: nearly all actives have a fitted effect of over 50% in size
How it was run: as §5

[20] = A CellTox Green Cytotoxicity Assay to monitor cytotoxicity in HepG2 cells - 8 hour (AID 1224890); further: nearly all actives have a fitted effect of over 45% in size
How it was run: as §4
On the % scale 0 is the no-effect control and ±100 the full control effect.

Clc1cc(Cl)cc(Cl)c1
inactive: Potency [1] | Potency [2] | outcome [3] | max response [4] 12.7% | outcome [5] | outcome [6] | Potency [7] | outcome [8] | Potency [9] | Potency [10] | outcome [11] | Potency [12] | Potency [13] | outcome [14] | outcome [15] | Potency [16] | Potency [17] | outcome [18] | Potency [19] | outcome [20]

CNC(=O)Nc1ccc(Cl)c(Cl)c1
inactive: Potency [1] | Potency [2] | outcome [3] | max response [4] -26.8% | outcome [5] | outcome [6] | Potency [7] | outcome [8] | Potency [9] | Potency [10] | outcome [11] | Potency [12] | Potency [13] | outcome [14] | outcome [15] | Potency [16] | Potency [17] | outcome [18] | Potency [19]

CC(C)[C@H]1CC[C@@H](C)CC1=O
inactive: Potency [1] | Potency [2] | outcome [3] | max response [4] -1.73% | outcome [5] | outcome [6] | Potency [7] | outcome [8] | Potency [9] | Potency [10] | outcome [11] | Potency [12] | Potency [13] | outcome [14] | outcome [15] | Potency [16] | Potency [17] | outcome [18]

CC(=O)C1CCCCC1=O (stereo not given)
inactive: Potency [1] | Potency [2] | outcome [3] | max response [4] 15.3% | outcome [5] | outcome [6] | Potency [7] | outcome [8] | Potency [9] | Potency [10] | outcome [11] | Potency [12] | Potency [13] | outcome [14] | outcome [15] | Potency [16] | Potency [17] | outcome [18] | Potency [19]

c1coc(CNc2ncnc3nc[nH]c23)c1
inactive: Potency [1] | Potency [2] | outcome [3] | max response [4] -15.6% | outcome [5] | outcome [6] | Potency [7] | outcome [8] | Potency [9] | Potency [10] | outcome [11] | Potency [12] | Potency [13] | outcome [14] | outcome [15] | Potency [16] | Potency [17] | outcome [18] | Potency [19]

O=Cc1cccc(Br)c1
inactive: Potency [1] | Potency [2] | outcome [3] | max response [4] 4.64% | outcome [5] | outcome [6] | Potency [7] | outcome [8] | Potency [9] | Potency [10] | outcome [11] | Potency [12] | Potency [13] | outcome [14] | outcome [15] | Potency [16] | Potency [17] | outcome [18] | Potency [19]

C1CCC2=NCCCN2CC1
inactive: Potency [1] | Potency [2] | outcome [3] | max response [4] 20.2% | outcome [5] | outcome [6] | Potency [7] | outcome [8] | Potency [9] | Potency [10] | outcome [11] | Potency [12] | Potency [13] | outcome [14] | outcome [15] | Potency [16] | Potency [17] | outcome [18] | Potency [19] | outcome [20]

CCOC(=O)OC(C)OC1=C(C(=O)Nc2ccccn2)N(C)S(=O)(=O)c2ccccc21 (stereo not given)
inactive: Potency [1] | Potency [2] | outcome [3] | max response [4] 1.81% | outcome [5] | outcome [6] | Potency [7] | outcome [8] | Potency [9] | Potency [10] | outcome [11] | Potency [12] | Potency [13] | outcome [14] | outcome [15] | Potency [16] | Potency [17] | outcome [18] | Potency [19]

CC1CCC(CO)CC1 (stereo not given)
inactive: Potency [1] | Potency [2] | outcome [3] | max response [4] 9.47% | outcome [5] | outcome [6] | Potency [7] | outcome [8] | Potency [9] | Potency [10] | outcome [11] | Potency [12] | Potency [13] | outcome [14] | outcome [15] | Potency [16] | Potency [17] | outcome [18] | Potency [19]

CC1=NN(c2cc(S(=O)(=O)O)ccc2Cl)C(=O)C1N=Nc1ccccc1 (stereo not given)
inactive: Potency [1] | Potency [2] | outcome [3] | max response [4] 8.94% | outcome [5] | outcome [6] | Potency [7] | outcome [8] | Potency [9] | Potency [10] | outcome [11] | Potency [12] | Potency [13] | outcome [14] | outcome [15] | Potency [16] | Potency [17] | outcome [18] | Potency [19]

CN(C)CCCN(C)CCCN(C)C
inactive: Potency [1] | Potency [2] | outcome [3] | max response [4] -6.89% | outcome [5] | outcome [6] | Potency [7] | outcome [8] | Potency [9] | Potency [10] | outcome [11] | Potency [12] | Potency [13] | outcome [14] | outcome [15] | Potency [16] | Potency [17] | outcome [18] | Potency [19] | outcome [20]

O=S(=O)(O)c1cccc(S(=O)(=O)O)c1
inactive: Potency [1] | Potency [2] | outcome [3] | max response [4] 15.6% | outcome [5] | outcome [6] | Potency [7] | outcome [8] | Potency [9] | Potency [10] | outcome [11] | Potency [12] | Potency [13] | outcome [14] | outcome [15] | Potency [16] | Potency [17] | outcome [18] | Potency [19]

C[C@H]1C[C@H]2[C@@H]3CCC4=CC(=O)C=C[C@]4(C)[C@H]3C(=O)C[C@]2(C)[C@@]1(O)C(=O)CO
inactive: Potency [1] | Potency [2] | outcome [3] | max response [4] 0.535% | outcome [5] | outcome [6] | Potency [7] | outcome [8] | Potency [9] | Potency [10] | outcome [11] | Potency [12] | Potency [13] | outcome [14] | outcome [15] | Potency [16] | Potency [17] | outcome [18] | Potency [19] | outcome [20]
